Assay [1] can be described thus: ATG_TAL_CIS: Attagene CIS-FACTORIAL HepG2 Assay for human TAL Basal Promoter (AID 2282966; active = hit-call score of the fitted dose curve at least 0.9, where 1 is the maximum; inactive = score below 0.9;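 note: background control endpoint measuring basal TAL promoter reporter mRNA not a specific factor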). Particulars: HepG2 Attagene cis-factorial TAL promoter reporter; actives raise or lower the signal. In a few lines:
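Endogenous transcription-factor activity is sensed in HepG2 cells through transfected cis-promoter reporter constructs. After 24 h dosing, reporter transcripts are quantified by RT-PCR and capillary electrophoresis. Gain or loss of signal is fitted relative to DMSO.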

Assay [2] in a line: ATG_TGFb_CIS: Attagene CIS-FACTORIAL HepG2 Assay for human Transforming Growth Factor (TGF) (AID 2282967; active = hit-call score of the fitted dose curve at least 0.9, where 1 is the maximum; inactive = score below 0.9). Particulars: HepG2 Attagene CIS TGFb reporter, mRNA transcription; actives raise or lower the signal. In a few lines:
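Transient MRTU transfection of HepG2 (FuGene 6). Dose 24 h. TriZol RNA, oligo(dT) RT, PCR, 6-FAM primer extension, HpaI cut, CE. Bidirectional fit, DMSO = baseline.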

Assay [3] can be described thus: ATG_VDRE_CIS: Attagene CIS-FACTORIAL HepG2 Assay for human Vitamin D Receptor Element (VDRE) (AID 2282968; active = hit-call score of the fitted dose curve at least 0.9, where 1 is the maximum; inactive = score below 0.9). Particulars: HepG2 VDRE cis-reporter transcription, actives raise or lower the signal. In a few lines:
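Compounds were applied for 24 h to HepG2 cells transfected with promoter-regulated reporter units. Total RNA was reverse-transcribed, and reporter amplicons were fluorescently labelled and sized by capillary electrophoresis.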

For assay [4], the target named is Nuclear receptor subfamily 1 group I member 3 (Homo sapiens) (UniProt Q14994). Nature of the assay: ATG_CAR_TRANS: Attagene TRANS-FACTORIAL HepG2 Assay for human Constitutive Androstane Receptor (CAR) (AID 2282969).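 Note: activators raise reporter mRNA above DMSO so AC50 marks induction.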 Particulars: HepG2 Attagene TRANS-FACTORIAL CAR reporter. In a few lines:
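Transiently transfected HepG2, multiplex TRANS reporters (CAR-Gal4 chimera driving GAL4-UAS reporter). 24 h dosing. Readout: reporter transcript by RT-PCR + capillary electrophoresis, fluorescence intensity; positive direction vs DMSO.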

The target in assay [5] is Estrogen receptor (Homo sapiens) (UniProt P03372). The assay is described as follows: ATG_ERa_TRANS: Attagene TRANS-FACTORIAL HepG2 Assay for human Estrogen Receptor alpha (ERa) (AID 2282970). The note with it: HepG2 Attagene TRANS ERa GAL4 reporter, mRNA. In a few lines: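 Transfected HepG2 cells carrying GAL4-UAS-driven reporter units were dosed for 24 hours. Total RNA was reverse-transcribed, reporter sequences PCR-amplified, FAM-labelled, HpaI-digested and resolved by capillary electrophoresis. Increases over DMSO control defined activity.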
Sequence of Estrogen receptor (Homo sapiens) (P03372 whole entry, looked up, the tested form may be a part): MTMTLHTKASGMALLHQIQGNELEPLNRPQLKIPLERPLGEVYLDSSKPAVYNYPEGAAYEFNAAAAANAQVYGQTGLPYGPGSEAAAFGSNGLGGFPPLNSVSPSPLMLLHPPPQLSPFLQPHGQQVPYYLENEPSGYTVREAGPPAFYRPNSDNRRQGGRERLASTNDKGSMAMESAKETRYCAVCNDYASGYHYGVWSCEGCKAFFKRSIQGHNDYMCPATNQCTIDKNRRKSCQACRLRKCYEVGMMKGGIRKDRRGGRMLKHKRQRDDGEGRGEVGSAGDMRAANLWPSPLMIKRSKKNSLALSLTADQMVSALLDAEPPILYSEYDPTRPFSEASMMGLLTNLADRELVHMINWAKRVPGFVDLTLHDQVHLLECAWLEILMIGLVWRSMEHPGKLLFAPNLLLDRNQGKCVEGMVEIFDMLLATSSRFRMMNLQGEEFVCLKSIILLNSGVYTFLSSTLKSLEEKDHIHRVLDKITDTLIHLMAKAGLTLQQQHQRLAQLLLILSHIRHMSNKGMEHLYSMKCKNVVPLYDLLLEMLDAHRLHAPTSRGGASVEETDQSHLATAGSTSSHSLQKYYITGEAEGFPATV

For assay [6], the target named is X-box-binding protein 1 (Homo sapiens) (UniProt P17861). The assay is described as follows: ATG_Xbp1_CIS: Attagene CIS-FACTORIAL HepG2 Assay for human X-box Binding Protein 1 (XBP1) (AID 2282972; active = hit-call score of the fitted dose curve at least 0.9, where 1 is the maximum; inactive = score below 0.9). Particulars: HepG2 XBP1 cis-element reporter, Attagene multiplex; actives raise or lower the signal. In a few lines:
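Human hepatoma HepG2, cis-element reporter system, 24 h treatment; mRNA quantified by RT-PCR/CE fluorescence; fit relative to DMSO.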

Assay [7] is described as follows: ATG_M_19_TRANS: Attagene TRANS-FACTORIAL HepG2 Assay for M19 Transcription Factor (Internal Marker) (AID 2282974). The note with it: HepG2 Attagene TRANS-FACTORIAL M19 internal marker reporter. In a few lines: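 Transfected HepG2 (GAL4-UAS MRTUs), 24 h compound, TriZol RNA, DNase-treated RT, reporter PCR, FAM label, HpaI digest, CE fluorescence; gain vs DMSO.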

Assay [8] concerns the target Bile acid receptor (Homo sapiens) (UniProt Q96RI1). The assay is described as follows: ATG_FXR_TRANS: Attagene TRANS-FACTORIAL HepG2 Assay for Farnesoid X Receptor (FXR) (AID 2282979).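 Note: hits raise reporter mRNA above DMSO so AC50 marks FXR activation.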 The note with it: HepG2 Attagene TRANS FXR-GAL4 reporter transcription. In a few lines: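 Chimeric FXR-GAL4 activity in transiently transfected human HepG2 liver cells is scored as induction of reporter mRNA after 24 h of dosing. Detection uses RT-PCR with fluorescent labelling and capillary electrophoresis, with DMSO serving as baseline.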

Assay [9] has as its target Transcriptional activator Myb (Homo sapiens) (UniProt P10242). Nature of the assay: ATG_Myb_CIS: Attagene CIS-FACTORIAL HepG2 Assay for human Myeloblastosis (Myb) Proto-Oncogene Transcription Factor (AID 2282986; active = hit-call score of the fitted dose curve at least 0.9, where 1 is the maximum; inactive = score below 0.9). Particulars: HepG2 Attagene CIS-FACTORIAL Myb reporter transcription; actives raise or lower the signal. In a few lines: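 After 24 h of compound dosing, total RNA from transfected HepG2 cells is reverse-transcribed and the reporter sequences amplified, labeled and separated by capillary electrophoresis. Values come from bidirectional fitting against DMSO.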

In assay [10] the target is Glucocorticoid receptor (Homo sapiens) (UniProt P04150). Nature of the assay: ATG_GR_TRANS: Attagene TRANS-FACTORIAL HepG2 Assay for human Glucocorticoid Receptor (GR) (AID 2282978).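 Note: activators score as hits since higher reporter transcript over DMSO is fitted.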 Particulars: HepG2 Attagene TRANS GR reporter, mRNA transcription. In a few lines: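 After 24 h incubation with test chemical, transfected HepG2 cells were lysed for RNA; reporter cDNA was amplified, FAM-labelled, HpaI-digested and sized on a capillary analyser. Signal gain relative to DMSO was scored.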
Sequence of Glucocorticoid receptor (Homo sapiens) (P04150 whole entry, looked up): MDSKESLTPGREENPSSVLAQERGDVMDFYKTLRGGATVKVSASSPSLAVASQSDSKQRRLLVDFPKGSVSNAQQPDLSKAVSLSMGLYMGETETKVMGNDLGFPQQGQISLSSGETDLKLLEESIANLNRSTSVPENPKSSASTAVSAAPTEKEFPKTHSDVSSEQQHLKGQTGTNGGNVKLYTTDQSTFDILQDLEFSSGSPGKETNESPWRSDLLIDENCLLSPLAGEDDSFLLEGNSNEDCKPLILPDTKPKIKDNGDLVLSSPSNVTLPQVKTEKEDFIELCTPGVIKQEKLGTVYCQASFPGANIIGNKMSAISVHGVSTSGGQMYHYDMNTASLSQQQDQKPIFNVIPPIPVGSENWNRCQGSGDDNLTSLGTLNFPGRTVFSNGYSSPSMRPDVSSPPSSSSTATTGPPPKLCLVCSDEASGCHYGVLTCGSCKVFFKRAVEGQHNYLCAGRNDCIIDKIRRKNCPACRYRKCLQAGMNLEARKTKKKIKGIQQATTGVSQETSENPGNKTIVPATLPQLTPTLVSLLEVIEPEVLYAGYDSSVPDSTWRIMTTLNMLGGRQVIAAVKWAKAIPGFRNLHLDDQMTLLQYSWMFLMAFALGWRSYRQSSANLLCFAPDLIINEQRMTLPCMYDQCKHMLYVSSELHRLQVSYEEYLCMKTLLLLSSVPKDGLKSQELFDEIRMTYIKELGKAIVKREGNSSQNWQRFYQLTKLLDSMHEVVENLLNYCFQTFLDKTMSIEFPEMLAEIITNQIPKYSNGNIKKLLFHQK

Assay [11] concerns the target Nuclear receptor subfamily 4 group A member 2 (Homo sapiens) (UniProt P43354). The assay is described as follows: ATG_NURR1_TRANS: Attagene TRANS-FACTORIAL HepG2 Assay for human Nuclear Receptor Related Protein 1 (NURR1) (AID 2282985). Particulars: HepG2 Attagene TRANS reporter, mRNA readout. In a few lines: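 Endpoint: reporter mRNA increase relative to DMSO. HepG2 cells transfected with reporter units, treated 24 h; RNA processed by RT-PCR, labelling, HpaI digestion and capillary electrophoresis.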

The target in assay [12] is Nuclear respiratory factor 1 (Homo sapiens) (UniProt Q16656). The assay is described as follows: ATG_NRF1_CIS: Attagene CIS-FACTORIAL HepG2 Assay for human Nuclear Respiratory Factor 1 (NRF1) Orphan Gene (AID 2282987; active = hit-call score of the fitted dose curve at least 0.9, where 1 is the maximum; inactive = score below 0.9). The note with it: HepG2 NRF1 cis-element reporter, Attagene multiplex; actives raise or lower the signal. In a few lines:
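Measured: fluorescent reporter-specific RT-PCR products from transfected HepG2 cells, separated by capillary electrophoresis. Exposure lasted 24 h. Analysis used bidirectional curve fitting with DMSO as negative control.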

The target of assay [13] is Steroid hormone receptor ERR1 (Homo sapiens) (UniProt P11474). Nature of the assay: ATG_ERRa_TRANS: Attagene TRANS-FACTORIAL HepG2 Assay for human Estrogen-Related Receptor alpha (ERRa) (AID 2282971). Particulars: HepG2 Attagene TRANS reporter, ERRa transactivation. In a few lines: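 HepG2 cells were transiently transfected with multiple GAL4-UAS reporter units, then dosed with compound for 24 h. Total RNA was reverse-transcribed, reporter cDNA PCR-amplified and fluorescently labelled, and fragments resolved by capillary electrophoresis; induction was compared with DMSO.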
Sequence of Steroid hormone receptor ERR1 (Homo sapiens) (P11474 whole entry, looked up, the tested form may be a part): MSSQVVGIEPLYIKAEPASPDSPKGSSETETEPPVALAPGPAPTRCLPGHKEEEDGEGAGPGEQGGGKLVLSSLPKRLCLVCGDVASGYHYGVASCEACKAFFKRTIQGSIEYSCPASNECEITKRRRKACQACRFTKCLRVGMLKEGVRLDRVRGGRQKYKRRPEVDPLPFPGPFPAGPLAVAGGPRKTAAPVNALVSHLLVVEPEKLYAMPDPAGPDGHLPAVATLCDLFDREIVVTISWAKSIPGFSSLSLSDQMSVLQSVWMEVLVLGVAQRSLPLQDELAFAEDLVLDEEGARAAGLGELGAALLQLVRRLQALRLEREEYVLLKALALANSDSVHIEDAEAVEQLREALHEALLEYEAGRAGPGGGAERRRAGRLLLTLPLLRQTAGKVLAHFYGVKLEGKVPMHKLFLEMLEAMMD

Assay [14] has as its target Oxysterols receptor LXR-beta (Homo sapiens) (UniProt P55055). Nature of the assay: ATG_LXRb_TRANS: Attagene TRANS-FACTORIAL HepG2 Assay for human Liver X Receptor beta (LXRb) (AID 2282981). The note with it: HepG2 Attagene TRANS GAL4-LXRb reporter, mRNA. In a few lines:
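Multiplexed reporter assay, HepG2, 24 h dosing. Fluorescence of labelled RT-PCR products after capillary electrophoresis gives transcript level; positive fitting direction relative to DMSO.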

The nature of assay [15]: ATG_M_06_TRANS: Attagene TRANS-FACTORIAL HepG2 Assay for M06 Transcription Factor (Internal Marker) (AID 2282983). Particulars: HepG2 Attagene TRANS M06 internal marker reporter. In a few lines:
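Human liver HepG2 cells bearing transiently transfected chimeric NR-GAL4 reporter units were treated with chemicals for 24 h. Total RNA was reverse-transcribed, reporter sequences amplified and labelled, then quantified by capillary electrophoresis. Activity was fitted upward relative to DMSO.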

Assay [16] is described as follows: ATG_M_32_TRANS: Attagene TRANS-FACTORIAL HepG2 Assay for M32 Transcription Factor (Internal Marker) (AID 2282984).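 Note: transcript level of a background control reporter unit measured by RT-PCR and capillary electrophoresis.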 Particulars: HepG2 Attagene TRANS M32 internal marker reporter. In a few lines:
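Internal-marker readout from a multiplexed transcription reporter panel. HepG2 cells were transfected with GAL4-UAS reporter units, treated 24 hours, and reporter transcript levels determined by fluorescence after RT-PCR and capillary separation.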

Assay [17] concerns the target Estrogen-related receptor gamma (Homo sapiens) (UniProt P62508). Nature of the assay: ATG_ERRg_TRANS: Attagene TRANS-FACTORIAL HepG2 Assay for human Estrogen-Related Receptor gamma (ERRg) (AID 2282977).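 Note: hits increase reporter signal over DMSO so potencies reflect activators.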 The note with it: HepG2 Attagene TRANS reporter, ERRg transactivation. In a few lines:
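Induction of reporter transcripts through a chimeric NR-Gal4 protein is quantified in transfected human HepG2 liver cells after 24 h chemical exposure, using RT-PCR with capillary electrophoresis detection and DMSO as baseline.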

Assay [18] addresses Oxysterols receptor LXR-alpha (Homo sapiens) (UniProt Q13133). The assay is described as follows: ATG_LXRa_TRANS: Attagene TRANS-FACTORIAL HepG2 Assay for human Liver X Receptor alpha (LXRa) (AID 2282980). Particulars: HepG2 Attagene TRANS reporter, LXRa transactivation. In a few lines: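 Transient HepG2 transfectants, 24 h dosing, RT-PCR/CE mRNA reporter quantitation; gain-of-signal vs DMSO.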

In assay [19] the target is Hepatocyte nuclear factor 4-alpha (Homo sapiens) (UniProt P41235). The assay is described as follows: ATG_HNF4a_TRANS: Attagene TRANS-FACTORIAL HepG2 Assay for human Hepatocyte Nuclear Factor 4 alpha (HNF4a) (AID 2282982). The note with it: HepG2 HNF4a transactivation reporter, mRNA readout. In a few lines:
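Endpoint reflects transcriptional activation of a GAL4-UAS reporter by an HNF4a-GAL4 chimera in transfected HepG2 cells, 24 h post-dosing. Fluorescence from RT-PCR products separated by capillary electrophoresis; DMSO baseline.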

Inconclusive results are not listed. Active and inactive are the calls of the source. Rule for the calls, unless noted: active = hit-call score of the fitted dose curve at least 0.9, where 1 is the maximum; inconclusive = response in the unintended direction; inactive = score below 0.9.

Sequence of X-box-binding protein 1 (Homo sapiens) (P17861 whole entry, looked up): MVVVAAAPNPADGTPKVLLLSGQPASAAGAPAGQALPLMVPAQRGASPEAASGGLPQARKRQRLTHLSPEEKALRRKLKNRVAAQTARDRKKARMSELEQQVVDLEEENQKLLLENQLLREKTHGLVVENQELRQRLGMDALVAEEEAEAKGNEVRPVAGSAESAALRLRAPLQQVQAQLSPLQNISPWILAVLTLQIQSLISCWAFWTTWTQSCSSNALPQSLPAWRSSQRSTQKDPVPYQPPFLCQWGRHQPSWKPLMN
Sequence of Nuclear respiratory factor 1 (Homo sapiens) (Q16656 whole entry, looked up): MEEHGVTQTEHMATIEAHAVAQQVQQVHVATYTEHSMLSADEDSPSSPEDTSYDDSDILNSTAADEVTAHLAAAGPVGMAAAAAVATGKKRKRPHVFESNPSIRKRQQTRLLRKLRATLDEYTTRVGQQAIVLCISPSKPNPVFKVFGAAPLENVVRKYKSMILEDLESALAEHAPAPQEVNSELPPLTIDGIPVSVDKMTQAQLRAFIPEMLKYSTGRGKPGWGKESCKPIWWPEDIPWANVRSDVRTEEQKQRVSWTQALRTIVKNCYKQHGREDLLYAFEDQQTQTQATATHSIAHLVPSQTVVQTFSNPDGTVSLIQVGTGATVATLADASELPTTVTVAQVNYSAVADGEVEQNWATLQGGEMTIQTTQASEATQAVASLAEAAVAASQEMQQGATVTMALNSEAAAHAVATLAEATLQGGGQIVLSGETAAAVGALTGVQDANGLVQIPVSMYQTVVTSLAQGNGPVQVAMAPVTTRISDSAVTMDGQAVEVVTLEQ
Sequence of Nuclear receptor subfamily 1 group I member 3 (Homo sapiens) (Q14994 whole entry, looked up, the tested form may be a part): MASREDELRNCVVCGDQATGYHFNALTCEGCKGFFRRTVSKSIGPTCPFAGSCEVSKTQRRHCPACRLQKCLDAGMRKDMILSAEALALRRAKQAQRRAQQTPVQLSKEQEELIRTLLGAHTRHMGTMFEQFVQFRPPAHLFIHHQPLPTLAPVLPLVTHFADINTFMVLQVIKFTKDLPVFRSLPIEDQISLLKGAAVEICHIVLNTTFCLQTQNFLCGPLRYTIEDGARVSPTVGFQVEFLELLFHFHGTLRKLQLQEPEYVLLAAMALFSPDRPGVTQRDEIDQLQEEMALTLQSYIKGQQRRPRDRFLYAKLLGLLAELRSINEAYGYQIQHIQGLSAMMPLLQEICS
Sequence of Transcriptional activator Myb (Homo sapiens) (P10242 whole entry, looked up): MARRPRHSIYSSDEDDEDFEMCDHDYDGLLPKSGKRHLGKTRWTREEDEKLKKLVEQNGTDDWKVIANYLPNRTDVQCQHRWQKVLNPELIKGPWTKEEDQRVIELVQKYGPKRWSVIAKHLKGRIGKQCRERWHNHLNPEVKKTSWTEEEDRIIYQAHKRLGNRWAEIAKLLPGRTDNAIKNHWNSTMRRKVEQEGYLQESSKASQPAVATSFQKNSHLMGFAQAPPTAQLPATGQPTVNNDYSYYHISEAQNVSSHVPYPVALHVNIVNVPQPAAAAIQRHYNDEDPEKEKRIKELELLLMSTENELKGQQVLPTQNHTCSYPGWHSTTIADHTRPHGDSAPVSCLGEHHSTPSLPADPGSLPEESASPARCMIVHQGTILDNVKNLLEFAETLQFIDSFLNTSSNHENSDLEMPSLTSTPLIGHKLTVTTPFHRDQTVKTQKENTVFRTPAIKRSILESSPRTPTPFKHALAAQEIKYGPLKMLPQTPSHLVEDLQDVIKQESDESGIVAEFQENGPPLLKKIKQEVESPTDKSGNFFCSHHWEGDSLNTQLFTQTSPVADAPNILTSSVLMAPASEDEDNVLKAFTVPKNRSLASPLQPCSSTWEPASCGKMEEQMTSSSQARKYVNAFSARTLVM
Sequence of Nuclear receptor subfamily 4 group A member 2 (Homo sapiens) (P43354 whole entry, looked up): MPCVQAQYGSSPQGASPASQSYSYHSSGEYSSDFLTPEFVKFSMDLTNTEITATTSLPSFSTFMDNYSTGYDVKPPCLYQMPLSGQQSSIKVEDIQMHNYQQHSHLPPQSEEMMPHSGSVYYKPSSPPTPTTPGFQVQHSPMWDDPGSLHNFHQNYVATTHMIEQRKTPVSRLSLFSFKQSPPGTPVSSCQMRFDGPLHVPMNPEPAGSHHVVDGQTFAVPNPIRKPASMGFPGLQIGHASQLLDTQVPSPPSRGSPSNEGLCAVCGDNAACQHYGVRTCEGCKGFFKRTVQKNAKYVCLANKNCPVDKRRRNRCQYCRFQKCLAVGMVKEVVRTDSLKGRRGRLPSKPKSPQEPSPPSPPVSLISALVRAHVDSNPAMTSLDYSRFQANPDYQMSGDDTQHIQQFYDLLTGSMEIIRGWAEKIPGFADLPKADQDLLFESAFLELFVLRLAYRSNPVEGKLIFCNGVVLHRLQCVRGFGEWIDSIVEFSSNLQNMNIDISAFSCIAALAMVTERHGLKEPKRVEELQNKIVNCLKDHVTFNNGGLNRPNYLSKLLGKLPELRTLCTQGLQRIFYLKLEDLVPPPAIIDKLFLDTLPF
Sequence of Oxysterols receptor LXR-beta (Homo sapiens) (P55055 whole entry, looked up, the tested form may be a part): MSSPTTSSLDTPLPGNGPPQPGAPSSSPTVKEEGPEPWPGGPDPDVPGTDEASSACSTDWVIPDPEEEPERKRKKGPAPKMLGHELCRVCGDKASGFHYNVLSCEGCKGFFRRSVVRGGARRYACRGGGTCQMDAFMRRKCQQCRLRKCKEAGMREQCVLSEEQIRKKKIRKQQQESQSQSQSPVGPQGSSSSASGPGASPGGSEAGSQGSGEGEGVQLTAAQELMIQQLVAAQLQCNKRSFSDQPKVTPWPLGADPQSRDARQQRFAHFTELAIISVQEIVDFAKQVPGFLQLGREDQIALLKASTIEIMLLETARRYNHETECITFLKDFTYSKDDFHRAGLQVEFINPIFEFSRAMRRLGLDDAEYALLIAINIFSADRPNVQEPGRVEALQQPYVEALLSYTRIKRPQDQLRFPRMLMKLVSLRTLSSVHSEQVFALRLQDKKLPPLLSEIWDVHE

In the case of `CCCCCCCCCCOS(=O)(=O)O`, the call in [1], in assay [2], in [3], in assay [4], in [5] and in assay [6] was inactive. Further, the outcome in [7], in assay [8] and in [9] was inactive.

As to `Cc1ccc(C(C)c2ccc(C)c(C)c2)cc1C`, the results for the AC50 in assay [1] and in [9] were 123 µM (active) and 125 µM (active), respectively. Moreover, the compound was called inactive in assay [2], in assay [3], in [4], in [5], in assay [6] and in [7]. The compound was called inactive in assay [10], in assay [11] and in assay [12].

On to `C=C(C)[C@@H]1CCC2=CCC[C@@H](C)[C@]2(C)C1`, for which the compound was called inactive in [1], in [2], in assay [3], in assay [4], in assay [13] and in assay [6]. In addition, the call in assay [7], in [10], in assay [14], in [15], in [16] and in assay [11] was inactive. Moreover, the call in assay [9] and in assay [12] was inactive. Besides, the AC50 in [5] is 9.59 µM (active).

As for `C=C1C2CCC(C2)C1(C)C` (configuration not stated), the compound was classed as inactive in assay [1], in assay [2], in assay [3], in assay [4], in [5] and in [6]. Besides, the call in [7], in [17], in [10], in assay [11], in assay [9] and in assay [12] was inactive.

As for `CC=CC(=O)N(CC)c1ccccc1C`, the compound was called inactive in assay [1], in assay [2], in [4], in [5], in assay [13] and in [6]. In addition, the compound was called inactive in assay [7], in [10], in [18], in [14], in assay [19] and in assay [16]. Besides, the outcome in assay [9] and in assay [12] was inactive. For the same compound, in assay [3], the AC50 is 15.5 µM (active).

Source of the values: PubChem BioAssay (EPA / NIEHS).
